The supplement of paper PMC13380429
Counter-ions that a name gives are not always drawn.

Test system: Vero E6 infected with SARS-CoV-2
Test: inhibition of SARS-CoV-2 cytopathic effect; higher = more antiviral protection, active = above 15
Settings: 48 h

Measured: inhibition of SARS-CoV-2 cytopathic effect

Cc1nc2c(c(=O)[nH]1)CSCC2
inactive: 1 nM 1.12% | 8.33 nM -1.82% | 100 nM 0.46% | 833.33 nM 0.11% | 10000 nM 4.1%

OC(c1ccccc1)C1CCN(CCc2ccccc2)CC1 (stereo not given)
inactive: 1 nM -0.21% | 8.33 nM 1.17% | 100 nM -0.64% | 833.33 nM -0.54% | 10000 nM 0.25%

O=C(O)c1cc(O)c2c(Cl)cc(Cl)cc2n1 [5,7-dichlorokynurenic-acid]
inactive: 1 nM 1.65% | 8.33 nM -2.54% | 100 nM -2.79% | 833.33 nM 0.55% | 10000 nM -0.44%

Cc1cc(-n2c(=O)[nH]c(=O)n(C)c2=O)ccc1Oc1ccc(SC(F)(F)F)cc1 [toltrazuril]
inactive: 1 nM 1.91% | 8.33 nM -0.85% | 100 nM 1.02% | 833.33 nM -10.3% | 10000 nM -0.06%

CNC(=O)[C@@H](c1ccccc1)N1CCc2cc(OC)c(OC)cc2[C@@H]1CCc1ccc(C(F)(F)F)cc1 [almorexant]
inactive: 1 nM 2.74% | 8.33 nM 2.39% | 100 nM 2.44% | 833.33 nM 1.95% | 10000 nM 1.06%

COCC(=O)Nc1c(I)c(C(=O)NCC(O)CO)c(I)c(C(=O)N(C)CC(O)CO)c1I (stereo not given) [iopromide]
inactive: 1 nM -2.42% | 8.33 nM -1.91% | 100 nM -0.01% | 833.33 nM -0.15% | 10000 nM 0.66%

O=C(O)CCNC(=O)c1ccccc1 [betamipron]
inactive: 1 nM -2.23% | 8.33 nM -0.21% | 100 nM 0.07% | 833.33 nM -1.91% | 10000 nM -2.18%

CCCc1nc2c(C)cc(-c3nc4ccccc4n3C)cc2n1Cc1ccc(-c2ccccc2C(=O)O)cc1 [telmisartan]
inactive: 1 nM -1.56% | 8.33 nM -2.17% | 100 nM -4.81% | 833.33 nM 2.3% | 10000 nM 1.33%

O=C(Oc1ccc([N+](=O)[O-])cc1)N1CCN(Cc2cccc(Oc3ccccc3)c2)CC1
inactive: 1 nM -1.56% | 8.33 nM -2.22% | 100 nM -1.22% | 833.33 nM -1.53% | 10000 nM 1.51%

Cc1ccc(S(=O)(=O)NCl)cc1 [chloramine-T]
inactive: 1 nM 1.46% | 8.33 nM 3.35% | 100 nM 1.32% | 833.33 nM 0.02% | 10000 nM -5.13%

CC(C)NC(=O)c1ccc(C#Cc2ccncc2)cn1
inactive: 1 nM -1% | 8.33 nM 1.41% | 100 nM 2.79% | 833.33 nM 1.58% | 10000 nM 13.2%

CC(C)(O)c1coc(S(=O)(=O)NC(=O)Nc2c3c(cc4c2CCC4)CCC3)c1
inactive: 1 nM -0.7% | 8.33 nM -2.3% | 100 nM -3.97% | 833.33 nM 0.34% | 10000 nM -0.6%

C=C1CC[C@@]2(O)[C@H]3Cc4ccc(O)c5c4[C@@]2(CCN3CC2CC2)[C@H]1O5 [nalmefene]
inactive: 1 nM 1.67% | 8.33 nM 1.64% | 100 nM 2.15% | 833.33 nM -1.46% | 10000 nM -3.45%

C=CC(=O)O [acrylate]
inactive: 1 nM 0.49% | 8.33 nM -3.42% | 100 nM -3.82% | 833.33 nM 4.25% | 10000 nM -1.97%

O/N=C/c1ccc(-c2ccc(O)c(F)c2)c(Cl)c1O
inactive: 1 nM -3.41% | 8.33 nM -2.33% | 100 nM -2.06% | 833.33 nM -0.62% | 10000 nM -12.8%

NS(=O)(=O)c1ccc(C(=O)O)cc1 [carzenide]
inactive: 1 nM -1.83% | 8.33 nM -0.09% | 100 nM 0.05% | 833.33 nM 2.39% | 10000 nM -0.52%

CC(C)OC(=O)[C@H](C)N[P@](=O)(CO[C@H](C)Cn1cnc2c(N)ncnc21)Oc1ccccc1 [tenofovir-alafenamide]
inactive: 1 nM -2.51% | 8.33 nM -1.55% | 100 nM -0.12% | 833.33 nM -2.51% | 10000 nM 3.48%

CC(=O)c1cc2c(o1)C(=O)c1ccccc1C2=O [napabucasin]
inactive: 1 nM 0.24% | 8.33 nM 1.91% | 100 nM 1.42% | 833.33 nM 7.16% | 10000 nM -36.6%

COc1ccc(CNC(=O)c2cc(-c3cncc(C)c3)ncc2-c2nccs2)nc1OC
inactive: 1 nM 1.93% | 8.33 nM 4.06% | 100 nM 1.64% | 833.33 nM -9.94% | 10000 nM 3.12%

CCN(CC)CCCCNc1ncc2cc(-c3c(Cl)cccc3Cl)c(NC(=O)NC(C)(C)C)nc2n1
inactive: 1 nM -1.36% | 8.33 nM -1.31% | 100 nM 2.1% | 833.33 nM -1.78% | 10000 nM 13.4%

CCOC(=O)[C@@H](N)Cc1ccc(O)c(O)c1 [etilevodopa]
inactive: 1 nM 3.02% | 8.33 nM 1.51% | 100 nM 2.32% | 833.33 nM 0.72% | 10000 nM 0.9%

C[C@H](N)Cc1c[nH]cn1 [alpha-methylhistamine-dihydrobromide-(S)-(+)]
inactive: 1 nM -0.195% | 8.33 nM -0.765% | 100 nM 8.02% | 833.33 nM 1.26% | 10000 nM 2.96%

Cc1cc(CN2CCN(c3c(Br)cnc4nc(-c5ccc(N6CCN(C)CC6)cc5)[nH]c34)CC2)no1
inactive: 1 nM -1.63% | 8.33 nM -1.4% | 100 nM -0.54% | 833.33 nM -5% | 10000 nM -6.41%

CCN1CCCC(OC(=O)C(c2ccccc2)c2ccccc2)C1 (stereo not given) [piperidolate]
inactive: 1 nM -8.23% | 8.33 nM -7.13% | 100 nM -7.85% | 833.33 nM -6.63% | 10000 nM -10.7%

CO[C@]12C[C@@H](COC(=O)c3cncc(Br)c3)CN(C)[C@@H]1Cc1cn(C)c3cccc2c13 [nicergoline]
inactive: 1 nM 0.73% | 8.33 nM -1.36% | 100 nM -1.54% | 833.33 nM 0.48% | 10000 nM -0.35%

O=C1c2ccccc2-c2c(NCCc3ccccc3)c(=O)[nH]c3cccc1c23
inactive: 1 nM -0.39% | 8.33 nM 1.98% | 100 nM 0.01% | 833.33 nM 2.52% | 10000 nM 1.12%

Cc1c(N)cccc1Cn1ccc(OCCc2cccs2)cc1=O
inactive: 1 nM -0.22% | 8.33 nM 0.73% | 100 nM 1.31% | 833.33 nM 0.66% | 10000 nM -2.07%

C=CC1=C(C)C2=CC3=NC(=C(CC(=O)O)C4=NC(=C(C)C4=C(O)O)C=c4[nH]c(c(C)c4CC)=CC1=N2)C(CCC(=O)O)C3C (stereo not given) [chlorophyllin]
inactive: 1 nM -0.57% | 8.33 nM -1.3% | 100 nM -0.92% | 833.33 nM -4.38% | 10000 nM -10.6%

NS(=O)(=O)c1cc2c(cc1Cl)NC(CC1CCCC1)NS2(=O)=O (stereo not given) [cyclopenthiazide]
inactive: 1 nM 1.26% | 8.33 nM 2.37% | 100 nM -0.67% | 833.33 nM -2.85% | 10000 nM -0.14%

Cc1n[nH]c(C)c1Cc1sc2c(c1C(=O)N1C[C@H](O)CO1)c(=O)n(C)c(=O)n2CC(C)C
inactive: 1 nM 1.42% | 8.33 nM 3.88% | 100 nM 0.66% | 833.33 nM 1.3% | 10000 nM 1.69%

Cc1ccccc1-n1c(Cn2ncc3c(N)ncnc32)nc2cccc(C)c2c1=O
active: 10000 nM 54.3%
inactive: 1 nM -1.01% | 8.33 nM 0.63% | 100 nM 0.62% | 833.33 nM -3.58%

Cn1c(=O)c2c(ncn2CCOC(=O)C(C)(C)Oc2ccc(Cl)cc2)n(C)c1=O [etofylline-clofibrate]
inactive: 1 nM 4.94% | 8.33 nM 3.79% | 100 nM 1.68% | 833.33 nM 2.56% | 10000 nM -0.53%

CC1=C(CC(=O)O)c2cc(F)ccc2/C1=C\c1ccc([S+](C)[O-])cc1 (stereo not given) [sulindac]
inactive: 1 nM -0.99% | 8.33 nM -2.82% | 100 nM -1.46% | 833.33 nM -0.62% | 10000 nM -2.36%

CCn1nc(C)c2c1C(c1ccccc1)=NCC(=O)N2 [ripazepam]
inactive: 1 nM -1.39% | 8.33 nM 0.91% | 100 nM 0.56% | 833.33 nM -0.98% | 10000 nM -3.15%

CC(C(=O)O)c1ccc(N2Cc3ccccc3C2=O)cc1 (stereo not given) [indoprofen]
inactive: 1 nM 0.91% | 8.33 nM 0.93% | 100 nM 0.86% | 833.33 nM 1.21% | 10000 nM 0.49%

Nc1ccc(F)cc1NC(=O)c1ccc(CNC(=O)/C=C/c2cccnc2)cc1 [chidamide]
inactive: 1 nM 0.62% | 8.33 nM 0.21% | 100 nM -1.13% | 833.33 nM 1.82% | 10000 nM -0.06%

O=S(=O)(N[C@H](CO)C(C(F)(F)F)C(F)(F)F)c1ccc(Cl)s1 [begacestat]
inactive: 1 nM -4.03% | 8.33 nM -5.1% | 100 nM -1.3% | 833.33 nM -4.51% | 10000 nM -7.85%

CC(c1cc2ccccc2s1)N(O)C(N)=O (stereo not given) [zileuton]
inactive: 1 nM -2.05% | 8.33 nM -0.81% | 100 nM 1.43% | 833.33 nM -1.9% | 10000 nM -1.8%

NC(N)=Nc1nc(CSCC/C(N)=N/S(N)(=O)=O)cs1 [Famotidine]
inactive: 1 nM 1.28% | 8.33 nM 0.44% | 100 nM -0.39% | 833.33 nM -0.03% | 10000 nM -0.45%

CC[C@@H](c1ccc(F)c(F)c1)n1c(C(=O)OC)c(-c2ccno2)[nH]c1=S
inactive: 1 nM 1.31% | 8.33 nM 2.77% | 100 nM 1.18% | 833.33 nM 1.19% | 10000 nM -0.12%
